# Test results reported in PubChem BioAssay (NCATS).
# Unmarked numbers belong to inactive results. Inconclusive results are not listed. A call without a number means that no potency is given here. Activity calls are given as the source filed them. Calls come from the whole dose curve; as a rule, active = well fitted curve in the direction sought with a large enough effect; inconclusive = small, poorly fitted or top-dose-only effect, or another doubt; inactive = no such curve, though single readings can be large; an effect the other way counts as inactive or inconclusive.
# Columns and labels:
# [1] = qHTS for inhibitors of adenylyl cyclases using a fission yeast platform: a pilot screen against the NCATS LOPAC library (AID 1347410); details: S. pombe CHP2027, fbp1-GFP fluorescence, 18 h, yeast expressing mammalian AC9 and human GNAS; series mostly up to 57.5 µM
# How it was run: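 S. pombe CHP2027 (AC9-GNAS-PDE4D2) carrying PKA-repressed fbp1-GFP, incubated 18 h at 30C in EMM with LOPAC compounds at up to 57 uM. GFP gain-of-signal read by laser scanning cytometry; DMSO negative control.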
# [2] = biological target: Protein phosphatase 1D (Homo sapiens) (UniProt O15297); test: Rhodamine-PBP qHTS Assay for Modulators of WT P53-Induced Phosphatase 1 (WIP1) (AID 1347425); details: recombinant WIP1, Rhodamine-PBP phosphate fluorescence, real-time; series mostly up to 57.5 µM
# How it was run: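 WIP1 (5 nM final) was preincubated with compound for 1 hour at room temperature. It then dephosphorylated 10 uM VEPPL-pS-QETFS peptide in Tris-HCl pH 7.5 with 30 mM MgCl2. Released Pi was detected by 10 uM Rh-PBP fluorescence (ex 525/em 598 nm) read at 1-min intervals for 11 min, as delta f1 - f0.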
# [3] = Validation qHTS assay for inhibitors of Activation Induced Cytidine Deaminase (AID): UDG Counterscreen signal (AID 1347427); details: biochemical UDG counterscreen, fluorescence signal; series mostly up to 115 µM
# How it was run: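 Fluorescence at 560 nm excitation, 665 nm emission reports UDG signal after 250 mM NaOH (2x) addition and 30 min. Enzymes (AID 1 uM, UDG 2 U/mL, at 4/3x) preincubated 10 min with compound, then 4 h with 4x 250 nM DJC20/DJC23 substrate at room temperature.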
# [4] = biological target: Single-stranded DNA cytosine deaminase (Homo sapiens) (UniProt Q9GZX7); test: Validation qHTS assay for inhibitors of Activation Induced Cytidine Deaminase (AID): AID signal (AID 1347429); details: Recombinant AID, FRET ssDNA deamination with UDG, fluorescence; series mostly up to 115 µM
# How it was run: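 Steps: dispense AID with UDG; pin-transfer compound up to 114 uM final; add DJC20/DJC23 substrate and hold 4 hr at room temperature; add NaOH, hold 30 min; read FRET signal (540/590 nm).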
# [5] = Primary qHTS for inhibitors of La Crosse Virus (LACV) - induced cell death in SH-SY5Y cells (AID 1508616); details: SH-SY5Y LACV cytopathicity rescue, ATP luminescence, 6 d; series mostly up to 9.63 µM;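 note: top concentration of the series differs between compounds; higher means more rescue of cells from virus-induced death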
# How it was run: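 SH-SY5Y, 6000 cells/well; cpd via pin tool in DMSO; LACV 0.01 MOI; 6 d 37C 5% CO2; ATPLite, 5 min RT; luminescence normalized to ±virus DMSO controls.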
# [6] = biological target: Protein phosphatase 1D (Homo sapiens) (UniProt O15297); test: RapidFire Mass Spectrometry qHTS Assay for Modulators of WT P53-Induced Phosphatase 1 (WIP1) (AID 1347424); details: WIP1 dephosphorylation of phosphopeptide, RapidFire MS; series mostly up to 63 µM;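 note: amount of dephosphorylated VEPPL-S-QETFS peptide product formed by WIP1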
# How it was run: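 Mass-spectrometric measurement of dephosphorylated peptide after a 5 min room-temperature reaction of 10 nM WIP1 with 2 uM phosphopeptide, following 1 h compound preincubation in 30 mM MgCl2 buffer.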
# [7] = qHTS to identify inhibitors of the type 1 interferon - major histocompatibility complex class I in skeletal muscle: primary screen against the NCATS LOPAC collection (AID 1347405); details: iHSKM muscle cells, IFN-b-induced MHC-I HiBiT luminescence, 24 h; series mostly up to 45.9 µM;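 note: lytic HiBiT luminescence reporting HLA-B protein level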; note: potency is the fitted concentration of half-maximal effect
# How it was run: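 First, engineered myoblasts carrying HLA-B-HiBiT were seeded in medium lacking dexamethasone with 4 ng/ml IFN-beta. After 1 hr, compounds were pinned in (top 46 uM final, 7 points). After 24 hrs at 37 C, luminescence was measured following 10 min lysis.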
# [8] = qHTS to identify inhibitors of the type 1 interferon - major histocompatibility complex class I in skeletal muscle: primary screen against the NCATS Pharmaceutical Collection (AID 1347407); details: human skeletal muscle cells, IFN-b-induced MHC-I HiBiT luminescence, 24 h; series mostly up to 45.9 µM;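 note: luminescence of HiBiT knocked into endogenous HLA-B as interferon-induced MHC class I level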; note: potency is the fitted concentration of half-maximal effect
# How it was run: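 Immortalized human myoblasts (C25cl48) with HiBiT knocked into endogenous HLA-B*08:01 were stimulated with 4.0 ng/ml IFN-beta and treated with compounds ([…] top 46 uM) for 24 hrs at 37 C. HiBiT lytic luminescence read.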
# [9] = biological target: Calcium and integrin-binding protein 1 (Homo sapiens) (UniProt Q99828); test: Confirmatory qHTS for Identification of Calcium Integrin Binding Protein 1 (CIB1) Competitor (AID 1508617); details: CIB1 binding competition assay, biochemical qHTS; series mostly up to 57.1 µM; note: nearly all actives have a fitted effect of over 65% in size
# How it was run: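 FP competition: CIB1-GST (1 uM final) in 5 mM HEPES pH 7.4, 125 mM NaCl, 5 mM CaCl2, 0.01% Tween20 preincubated 15 min RT with compounds (up to 114 uM), then FITC-alphaIIb peptide (100 nM), 15 min RT; Ex 480/Em 540.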
# [10] = qHTS to identify inhibitors of the type 1 interferon - major histocompatibility complex class I in skeletal muscle: primary screen against the NCATS Mechanism Interrogation Plate v5.0 (MIPE) Libary (AID 1347411); details: iHSKM cells + IFN-b, HiBiT-tagged MHC-I luminescence, 24 h; series mostly up to 45.8 µM; note: nearly all actives have a fitted effect of over 65% in size
# How it was run: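 Seed engineered human myoblasts (HLA-B HiBit) in medium without dexamethasone containing 4 ng/ml IFN-beta; after 1 hr add compound titrations (top 46 uM final). Incubate 24 hrs at 37 C, lyse 10 min with HiBiT reagent, read luminescence.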
# Sequence of Protein phosphatase 1D (Homo sapiens) (O15297 whole entry, looked up): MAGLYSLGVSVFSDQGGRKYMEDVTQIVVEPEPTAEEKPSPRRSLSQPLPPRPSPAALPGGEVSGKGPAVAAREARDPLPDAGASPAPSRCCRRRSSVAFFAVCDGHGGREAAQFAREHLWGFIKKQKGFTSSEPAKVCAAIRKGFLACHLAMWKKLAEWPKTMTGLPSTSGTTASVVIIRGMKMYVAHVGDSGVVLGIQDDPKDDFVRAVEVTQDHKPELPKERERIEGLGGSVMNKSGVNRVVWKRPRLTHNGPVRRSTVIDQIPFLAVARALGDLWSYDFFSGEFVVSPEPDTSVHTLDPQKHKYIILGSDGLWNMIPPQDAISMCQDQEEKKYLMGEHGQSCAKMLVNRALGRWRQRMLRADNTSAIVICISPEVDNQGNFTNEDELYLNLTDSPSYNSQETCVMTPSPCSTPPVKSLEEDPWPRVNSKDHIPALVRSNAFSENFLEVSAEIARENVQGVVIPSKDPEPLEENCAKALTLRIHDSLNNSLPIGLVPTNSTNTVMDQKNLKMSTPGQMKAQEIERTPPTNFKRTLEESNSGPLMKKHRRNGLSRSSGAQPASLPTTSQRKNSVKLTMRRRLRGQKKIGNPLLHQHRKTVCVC
# Sequence of Single-stranded DNA cytosine deaminase (Homo sapiens) (Q9GZX7 whole entry, looked up): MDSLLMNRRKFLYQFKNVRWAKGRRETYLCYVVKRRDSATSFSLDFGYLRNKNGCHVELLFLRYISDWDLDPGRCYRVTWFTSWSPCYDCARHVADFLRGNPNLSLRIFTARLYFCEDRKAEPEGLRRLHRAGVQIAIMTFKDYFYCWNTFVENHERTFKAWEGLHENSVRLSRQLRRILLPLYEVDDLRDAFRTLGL
# Sequence of Calcium and integrin-binding protein 1 (Homo sapiens) (Q99828 whole entry, looked up): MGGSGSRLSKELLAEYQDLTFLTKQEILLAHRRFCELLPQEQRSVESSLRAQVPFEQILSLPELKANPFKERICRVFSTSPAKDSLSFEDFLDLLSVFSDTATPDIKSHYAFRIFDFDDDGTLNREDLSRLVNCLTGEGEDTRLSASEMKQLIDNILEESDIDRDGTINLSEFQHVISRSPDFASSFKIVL
SMILES,outcome [1],outcome [2],outcome [3],Potency [4],Potency [5],Potency [6],Potency [7],Potency [8],outcome [9],Potency [10]
COc1cc2c(cc1OC)-c1cc(=Nc3c(C)cc(C)cc3C)n(C)c(=O)n1CC2,inactive,inactive,inactive,inactive,inactive,–,–,–,–,–
CC(C)(Oc1ccc(CCNC(=O)c2ccc(Cl)cc2)cc1)C(=O)O,inactive,–,inactive,inactive,inactive,inactive,–,–,–,–
COc1cc(C(=O)OCCCN2CCCN(CCCOC(=O)c3cc(OC)c(OC)c(OC)c3)CC2)cc(OC)c1OC,inactive,–,inactive,inactive,inactive,–,–,–,–,–
CCc1cccc(N(C)C(N)=Nc2cccc3ccccc23)c1,inactive,–,inactive,inactive,inactive,–,inactive,inactive,–,–
COc1ccc(CN(CCN(C)C)c2ccccn2)cc1,inactive,–,–,–,inactive,–,inactive,inactive,–,–
CCn1cc(C(=O)O)c(=O)c2cc3c(cc21)OCO3,inactive,–,inactive,inactive,inactive,–,inactive,inactive,–,–
CCOC(=O)C1=C(C)NC(C)=C(C(=O)OC)C1c1cccc(Cl)c1Cl (configuration not stated),inactive,–,–,–,inactive,–,–,–,–,–
Cc1nnc(SCC2=C(C(=O)O)N3C(=O)[C@@H](NC(=O)Cn4cnnn4)[C@H]3SC2)s1,inactive,inactive,–,–,inactive,inactive,–,–,–,–
CC(C)(C)c1ccc(C(=O)CCCN2CCC(OC(c3ccccc3)c3ccccc3)CC2)cc1,inactive,inactive,inactive,inactive,inactive,inactive,–,inactive,–,–
CC(=O)Nc1nnc(S(N)(=O)=O)s1,inactive,–,inactive,inactive,inactive,–,inactive,inactive,–,–
C[n+]1cc2c3c(ccc2c2ccc4cc5c(cc4c21)OCO5)OCO3,inactive,–,–,–,–,inactive,1.78 µM (active),–,inactive,–
Cc1cc(C)c(/C=C2\C(=O)Nc3ccccc32)[nH]1,inactive,inactive,inactive,–,inactive,inactive,–,–,–,inactive
COC(=O)[C@H]1[C@H]2C[C@@H]3c4[nH]c5cc(OC)ccc5c4CCN3C[C@H]2C[C@@H](OC(=O)c2cc(OC)c(OC)c(OC)c2)[C@@H]1OC,inactive,inactive,inactive,inactive,inactive,–,–,inactive,–,–
CCCNC(C)C(=O)Nc1ccccc1C (configuration not stated),inactive,–,inactive,inactive,inactive,–,inactive,inactive,–,–
CCCCNC(=O)NS(=O)(=O)c1ccc(C)cc1,inactive,–,inactive,inactive,inactive,–,–,–,–,–
OCCN1CCN(CC/C=C2/c3ccccc3Sc3ccc(C(F)(F)F)cc32)CC1,inactive,inactive,inactive,inactive,inactive,inactive,inactive,–,–,–
CCCCOCCOCCOCc1cc2c(cc1CCC)OCO2,–,–,–,–,inactive,inactive,–,inactive,–,–

SMILES,outcome [1],outcome [2],outcome [3],Potency [4],Potency [5],Potency [6],Potency [7],Potency [8],outcome [9],Potency [10]
NC(N)=N/N=C/c1c(Cl)cccc1Cl,inactive,–,inactive,inactive,inactive,inactive,inactive,–,–,–
C[C@]12C=CC(=O)C=C1CC[C@H]1[C@@H]3C[C@@H](O)[C@](O)(C(=O)CO)[C@@]3(C)C[C@H](O)[C@@]12F,inactive,–,inactive,inactive,inactive,inactive,–,–,–,–
CCCN(CCC)CCc1cccc2c1CC(=O)N2,inactive,–,inactive,inactive,inactive,–,inactive,inactive,–,–
COCCOC(=O)C1=C(C)NC(C)=C(C(=O)OC(C)C)C1c1cccc([N+](=O)[O-])c1 (configuration not stated),inactive,–,inactive,inactive,inactive,–,–,inactive,–,–
COC(=O)C1=C(C)NC(C)=C(C(=O)OC(C)(C)CN(C)CCC(c2ccccc2)c2ccccc2)C1c1cccc([N+](=O)[O-])c1 (configuration not stated),inactive,–,inactive,inactive,inactive,inactive,–,–,–,–
NC(=Nc1ccccc1)Nc1ccccc1,–,inactive,–,–,inactive,–,–,inactive,–,–
CCN(CC)CCNC(=O)c1ccc(NC(C)=O)cc1,inactive,–,inactive,inactive,inactive,–,inactive,inactive,–,–
COCC(=O)O[C@]1(CCN(C)CCCc2nc3ccccc3[nH]2)CCc2cc(F)ccc2[C@@H]1C(C)C,inactive,inactive,inactive,inactive,inactive,inactive,–,–,–,–
COC(=O)C1=C(C)NC(C)=C(C(=O)OCCN(C)Cc2ccccc2)C1c1cccc([N+](=O)[O-])c1 (configuration not stated),inactive,–,inactive,inactive,inactive,–,–,inactive,–,–
O=C1NCN(c2ccccc2)C12CCN(CCCC(c1ccc(F)cc1)c1ccc(F)cc1)CC2,inactive,–,inactive,inactive,inactive,inactive,–,18.7 µM (active),–,–
C[N+](C)(C)CCCCCCCCCC[N+](C)(C)C,inactive,–,inactive,inactive,inactive,–,inactive,inactive,–,–
CCOC(=O)C1=C(C)NC(C)=C(C(=O)OC)C1c1cccc([N+](=O)[O-])c1 (configuration not stated),inactive,–,inactive,inactive,inactive,–,12.6 µM (active),–,–,–
CN(C)CCN(Cc1cccs1)c1ccccn1,inactive,–,inactive,inactive,inactive,–,inactive,inactive,–,–
CCN(CC)CCNC(=O)c1cc(S(C)(=O)=O)ccc1OC,inactive,–,inactive,inactive,inactive,–,inactive,inactive,–,–
Cc1ccc(/C(=C\CN2CCCC2)c2ccccn2)cc1,–,inactive,inactive,inactive,inactive,inactive,–,–,–,–
CCCC(C(=O)OCCN(CC)CC)(c1ccccc1)c1ccccc1,inactive,–,inactive,inactive,inactive,inactive,–,inactive,–,–
